Out of some 52,000 sequences screened, about 210 (0.4%) were called active. The full list was thinned out, with actives kept by preference. Values without a mark were called inactive.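 The calls were made as follows: active = gene whose silencing raises cell survival under the drug, median off-target-corrected z-score across its silencing RNAs 2 or more; inactive = the rest.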
Test: Resistance to Poly (ADP-Ribose) Polymerase inhibitor: Gene Identification via Genome-wide siRNA Screen
Settings: mouse BRCA2 R2336H ES cells, olaparib, CellTiter-Glo viability; stronger effect = higher value
From the text: The role of Poly (ADP-Ribose) Polymerase (PARP) proteins in DNA repair has been elegantly utilized for the synthetic lethality-based treatment of BRCA-deficient tumors by PARP inhibitors. PARP inhibitors are now being used for treatment of BRCA-deficient breast and ovarian cancers. […] While several mechanisms of drug resistance have been identified, majority of these tumors develop drug resistance due to unknown causes. To identified novel regulators of chemo-resistance in BRCA2-mutated cells, we performed a genome wide siRNA library screen. We have found ES cells expressing a hypomorphic allele of BRCA2 to be hypersensitive to PAPP inhibitors (such as olaparib). We used ES cells expressing a mutant allele of BRCA2 that has a single amino acid substitution at position 2336 (arginine to histidine, R2336H). The screen was conducted using an Ambion (Thermo) Silencer Mouse Genome siRNA collection. The library targets 17,575 mouse genes with 3 siRNAs per gene. TET2 (E130014J05Rik) was identified as a top candidate.
Transfections were performed in 384 well plates (Corning 3707). Plates were coated with 0.1% gelatin in H2O overnight at ambient temperature. Gelatin solution was aspirated (BioTek EL406) and siRNAs were printed using a Bravo VPrep liquid handler integrated within a BioCel automation platform (Agilent). Cell viability was measured using CellTiter Glo (Promega). For transfections, […] of serum free media containing Lipofectamine RNAiMax […] was added to wells containing siRNA (0.8pmol). Lipid and siRNA were allowed to complex for 45 min at ambient temperature before addition of 1000 cells in DMEM, 30% FBS to yield final transfection mixtures containing 20 nM siRNA in DMEM, 15% FBS. PARPi (olaparib, AZD2281) was added 48 h post-transfection (500 nM) and viability (CellTiter Glo, Promega) was assayed 72 h later on a PerkinElmer Envision 2104 Multilabel plate reader. Ambion Silencer Select Negative Control #2 was incorporated on all screening plates (16 wells) and the median negative control value on each plate was used for normalization. An siRNA targeting Trp53 was used as a positive control. This control yielded a median protective effect of ~1.9 fold versus negative control throughout the screen. The median absolute deviation (MAD) based z-score was calculated for each siRNA. Genes were then ranked by taking the median value for all siRNAs tested against a given gene. Scores were also adjusted for seed-based off-target effects to help deprioritize likely false positives.

Sequence	z-score
GGUAUACACAUGAAAACCATT against 3110023B02Rik	2.35
GGCUGUGAGAUAGAUCUAATT against E130112L23Rik	-0.595
GGUCCUUCCAUAGUGACGCTT against Igfbp7	0.24
GGAGUGUUUGAGAAAUACCTT against BC027342	-0.283
GGAAGAGAGGACCAUGAAGTT against Usp18	2.69 (active)
CCGUGCCAAUAGUUCUGCUTT against Dpp4	0.286
GGUGAUACGUAUUUUUUAGTT against 2700050F09Rik	1.03 (active)
GGGAUCCGAAUUCUGACCATT against 2010305C02Rik	1.23
CCUUCUGGCCCAGACGAUUTT against Pxmp2	-0.173
CCACACUGAGGACUAUAUUTT against Cstf1	0.623
GGGACUUUUUUUGAAUCCUTT against Ndrg3	0.835
GGUAUCUUCAAGUACAUGATT against BC011426	0.138
GGAGAAGGAGGUGAUAAUGTT against Sart1	0.088
GGACUUCAUCAAAGUCUUATT against Cyp11a1	-1.45
GCUAUAUCUAAAGCUAUUCTT against Sgpp1	0.574 (active)
GGCAUUGUAGAGAUGACUCTT against 4732479N06Rik	1.16
CCGUAAUUGAUUCUUUACUTT against Kif3a	2.25 (active)
CCUUGUACACGGAUUGAAUTT against Itga6	2.44 (active)
GACAUUUGUAUGCAGUCAUTT against V1ri9	0.237
GCGACUACUUAGACACUUUTT against 4732481H14Rik	-1.94
GGAUUCGGAAUACUACGAUTT against Abo	1.79
GCGAGUUGGAAUUGAGAUCTT against Casp8	0.155
GGUACCGGAAAGGAAGUGUTT against Grm1	-0.666

Sequence	z-score
GGCUCAACUGUGUUAAACATT against Tnfrsf4	0.801
GCUUGACCCUACACUACAGTT against Olfr1121	1.25
CCCUUCACAACUUCUUAAUTT against Olfr872	0.609
GGUGAAAGUGAGAAGGAAGTT against 6720460F02Rik	-0.247
GCAUACAUAGCACUACAUATT against Olfr536	-0.0396
GCACAAGAGGUAUCCUUGCTT against A630038D02	-0.381
GGGACUGUAAUGUUGACACTT against Olfr560	0.851
CCAUGCAUCUAAGUCUCGATT against Trpm3	1.35
GGAUAGUAACGGAAACUUGTT against Usp25	2.49
GGGUCCCUAAGCAUGUUCCTT against Slfn10	1.48
GGAUGAUUUCCAGAGAGUATT against Rdh5	-1.33
GCUGAUUUCCAAAGAUAAUTT against Glycam1	0.301
GGACUUAUCGGUUAUCUUUTT against Nap1l2	0.654
GGUAUGAGUGAAGAAAAGATT against Ifi205	-0.37
GGUUGCUUGGAAUUAAAAGTT against Klhl1	1.01 (active)
GCGAUUUUACGGAUCCGGUTT against Olfr1420	-0.612
GCCGACGUAGUGACAUUCUTT against Crybb3	-1.17
GGUGAUAUUAUACAUUCACTT against Rnd1	0.43
GGAGAACGAAAGGAUGAAATT against Rpusd4	-1.09
GGACUUUUAUUUUGUUAGCTT against Pacsin2	3.01 (active)
GGAACAUAGUAGCAUGCCATT against Leprel2	-0.442
GAGAAUCCAGAACUCCAAUTT against Olfr952	-0.963
GCUUGUGAUCGACUCUGCATT against Centb5	0.0161

Sequence	z-score
GCUACAAGCGAUAUAUUCCTT against Jak1	2.92 (active)
GGACAUGACCAAAAGGCUGTT against 3110006P09Rik	2.27 (active)
CGAAGCUGCAAAGGAGAAGTT against Igf1	-0.732
GGGAUACUGGUGCUUAACUTT against Abhd1	0.661
GGUAGUGUUAACUAUAUGGTT against Hmgb3	1.85 (active)
GCAUUGGCUGUACUACUAUTT against Psg18	-0.196
GUCUGUAUUCCUAGAUUCCTT against Olfr794	0.287
GCUACUAUAUGCGUUUCUUTT against Fads2	1.88
CCAUAAACGACGAAAUGAUTT against Usp11	2.97 (active)
GGACUUAGACAUCCACCUCTT against 1700034O15Rik	-0.799
GGGUGUACAUUGAAAUUAATT against Epha4	1.05
GGUGGCAUGUCAUUGCUUCTT against Igf2	1.16
CCGGUUGCUAGGCUAAACATT against Wdr68	-3.25
GGAUAUCAAAGACAAAGCATT against 3100002B05Rik	0.612
GGCCUAAGGACAAUUAUUUTT against 9130022A01Rik	0.222
GGAUGAAAAAUACUGGUGUTT against Ugt8	3.17
GGCCAUUAACAGCAGUCUGTT against Kifc1	-2.66
GGUUACCUGAGGUCAGUAGTT against Ifi1	-2.31
GACGGUGGGACUCACUGUUTT against Ors6	-0.403
GGUCUUUUGGAAUCUCUGGTT against Crip3	1.26 (active)
CCACAGCCAAAUGCACAAGTT against Gm1631	-0.237
CGUACUCUAUGAGGUGCCATT against Rab6ip1	0.703

From PubChem BioAssay AID1347423 (Functional Genomics Laboratory (NCATS/FGL), 2020)
